# Compound activity (PubChem BioAssay)
# An excerpt weighted towards active compounds, which were near 3.1% of everything screened.
# miR122 inh = inhibitors of miR-122 in Huh7 cells. 340,000 tested, 0.3% active. activation (reporter increase), % at 12.5 µM. Huh7 miR-122 Renilla luciferase sensor, 48 h; neutral wells = 0, positive control = 100. AID 602342;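 active = mean replicate activation score at least 90 and every replicate individually at or above 90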;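 also: higher luciferase means less miR-122 activity so hits act as miR-122 inhibitors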
# INS-1E GSIS act = GLuc luminescence reporter in INS-1E cells, primary screen for activators of glucose-dependent secretion of insulin; INS-1E GLuc reporter insulin secretion, 2-3 h; activation, % at 16.6 µM; 370,000 tested, 0.61% active; AID 743287;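 active = lowest replicate activation of at least 40%, so every replicate reaches that level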
# PAX8 reporter = inhibitors of PAX8 transcriptional activity in RMG-I cells | 360,000 tested, 1.2% active | RMG-I TPO-luciferase reporter, SteadyGlo, 24 h | inhibition, % at 12.6 µM;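 active = mean replicate inhibition at least 60% with every replicate also reaching 60%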;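 also: luciferase light reporting Pax8 driven TPO promoter activity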
# EWS-Fli block = inhibitors of EWS/Fli oncoprotein transcriptional activity. A673 NR0B1-luciferase reporter, viability-normalised. inhibition, % at 12.6 µM. 350,000 tested, 0.67% active;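 active = mean inhibition of at least 50% after viability correction, with every replicate also passing that limit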;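 also: firefly luciferase signal divided by Alamar Blue viability fluorescence both relative to DMSO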
# C2C12 statin = suppression of simvastatin myotoxicity; rescue of ATP level, % at 7.49 µM; 330,000 tested, 0.78% active; C2C12 myotubes + simvastatin, ATP luminescence, 48 h; scaled: DMSO 0, geranylgeraniol control 100; AID 602340;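 active = mean ATP rescue above about 67%, or every replicate alone reaching that limit, limit read from the data, passing the limit was not always enough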;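 also: myotubes were challenged with 10 µM simvastatin during compound exposure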
# HIV Env fusion = inhibitors of HIV Env-mediated cell fusion | HeLa-JRFL Env/CEM21 cell fusion, luciferase | inhibition, % at 12.3 µM | 360,000 tested, 1.1% active | AID 651610;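 active = mean replicate inhibition score of at least 50 and every replicate individually at or above 50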
# Hits are given with their value; i = inactive; nt = no result shown; [ ] = remark or other dose.
SMILES,miR122 inh,INS-1E GSIS act,PAX8 reporter,EWS-Fli block,C2C12 statin,HIV Env fusion
C[C@@H]1CCCCO[C@H](CN(C)C(=O)NC2CCCCC2)[C@H](C)CN([C@@H](C)CO)C(=O)c2cc(NS(=O)(=O)c3cccs3)ccc2O1,i,i,i,i,92,i
COc1ccc(CC2C(=O)NC(C)C(=O)N(C)C3Cc4ccc(cc4)Oc4cc(ccc4O)CC(C(=O)NC(C)C(=O)NC(C)C(=O)N2C)N(C)C3=O)cc1 (configuration not stated),i,i,110,66,nt,77
O=C(CN(C1CC1)S(=O)(=O)c1ccc(S(=O)(=O)NC2CCCCC2)cc1)Nc1ccccc1,i,nt,nt,nt,nt,nt
COc1cc2c(cc1OC)C(C)N(C(=O)c1cc(C)on1)CC2 (configuration not stated),i,i,i,53,i,i
C[C@@H]1CCCCO[C@@H](CN(C)S(=O)(=O)c2ccc(Cl)cc2)[C@H](C)CN([C@H](C)CO)C(=O)c2cc(NS(=O)(=O)c3cccs3)ccc2O1,i,i,70.4,i,nt,i
Cc1ccc(S(=O)(=O)Nc2ccc3c(c2)C(=O)N([C@H](C)CO)C[C@@H](C)[C@H](CN(C)S(=O)(=O)c2ccc(C)cc2)OCCCC[C@H](C)O3)cc1,i,i,83.8,i,nt,i
COc1cc(NC(=O)c2cc(-c3ccccc3Cl)on2)cc(OC)c1OC,i,i,i,61.6,i,i
C[C@H]1CCCCO[C@@H](CN(C)C(=O)NC2CCCCC2)[C@@H](C)CN([C@@H](C)CO)C(=O)c2cc(NC(=O)Nc3cccc4ccccc34)ccc2O1,i,i,i,i,96,i
CCCNC(=O)C[C@H]1CC[C@H]2[C@@H](COC[C@H](O)CN2C(=O)C2CCOCC2)O1,i,i,i,i,i,nt
O=C(Nc1cccc(F)c1)N1CCCCN2[C@H](C1)[C@@H](c1ccc(-c3ccncc3)cc1)[C@@H]2CO,i,i,i,i,nt,nt
CC(C)c1ccc(N(CC(=O)NCCc2ccccc2)C(=O)c2csnn2)cc1,i,i,i,i,80.7,i
O=C(Nc1ccc(F)cc1)N[C@H]1CC[C@H](CCNC(=O)c2ccccc2F)O[C@H]1CO,nt,i,nt,i,nt,nt
C[C@@H]1CN([C@H](C)CO)S(=O)(=O)c2ccc(C#CC3CCCC3)cc2O[C@H]1CN(C)Cc1cccnc1,i,i,87,i,i,i
O=C1Nc2ccc(Br)cc2/C1=N\N=C\C1=C(N2CCOCC2)C(=C/c2ccccc2)/CC1,nt,i,i,i,i,i
N/C(=N\OC(=O)c1ccc(Cl)cc1Cl)c1ccccn1,nt,i,77.2,nt,nt,i
O=[N+]([O-])c1ccc(Sc2cc[n+]([O-])c3ccccc23)c([N+](=O)[O-])c1,i,i,i,i,80,i
CC(C)(C)OC(=O)CC(S(=O)(=O)c1ccccc1)S(=O)(=O)c1ccccc1,i,nt,86,i,i,i
C[C@@H]1CN([C@H](C)CO)C(=O)c2cccc(NC(=O)C3CCOCC3)c2O[C@H]1CN(C)Cc1ccc(C(F)(F)F)cc1,i,i,i,i,i,nt
O=C(CCCc1nc(-c2ccc(Cl)cc2)no1)Nc1cccnc1,i,nt,i,nt,i,61.1
CNC[C@@H]1Oc2ncc(-c3cccc(F)c3)cc2C(=O)N([C@@H](C)CO)C[C@@H]1C,i,i,nt,i,i,i
COc1ccc(CCNC(=O)CSc2n[nH]c(N)n2)cc1OC,i,86,i,i,i,i
C[C@H](CO)N1C[C@H](C)[C@@H](CN(C)C(=O)Nc2ccccc2F)Oc2cc(-c3ccccc3)ccc2S1(=O)=O,i,i,nt,i,i,i
C/C=C/c1ccc2c(c1)O[C@@H](CN(C)C(=O)NC1CCCCC1)[C@H](C)CN([C@@H](C)CO)S2(=O)=O,i,i,i,i,i,i
Cc1nn(Cc2ccc(Cl)c(Cl)c2)c(C)c1NC(=O)c1cc(-c2ccc3c(c2)OCO3)on1,i,i,nt,nt,i,73.3
CC(=O)NC(c1cc(Cl)c2ccccc2c1O)C(C)C (configuration not stated),i,i,i,i,i,i
SMILES,miR122 inh,INS-1E GSIS act,PAX8 reporter,EWS-Fli block,C2C12 statin,HIV Env fusion
COc1ccc(CNC(=O)CCS(=O)(=O)c2ccc3c(c2)NC(=O)C(C)S3)cc1 (configuration not stated),nt,i,i,i,i,i
O=C(C#Cc1ccccc1)c1ccc([N+](=O)[O-])cc1,i,nt,i,nt,nt,i
C[C@@H]1CN([C@H](C)CO)C(=O)c2cccc(NC(=O)C3CCCCC3)c2O[C@H]1CN(C)Cc1ccccc1,i,i,i,i,i,74[16.7 µM]
O=C(COc1ccc(S(=O)(=O)NC2CCCCC2)cc1)NC1CCCCC1,i,i,nt,nt,nt,nt
O=C(COc1ccccc1)Nc1cc(C(F)(F)F)ccc1N1CCCC1,i,nt,nt,nt,i,nt
COc1ccccc1CCNC(=O)CSc1nc(-c2ccco2)cc(C(F)(F)F)n1,i,i,i,i,i,59
COc1cc(-c2cnc3c(NC=O)cc(-c4ccc(C)cc4)cn23)cc(OC)c1OC,i,i,90,i,i,i
O=C(C[n+]1cc(-c2ccccc2)n2c1CCC2)N1c2ccccc2Sc2ccccc21,i,i,i,nt,nt,i
C[C@@H]1CN([C@H](C)CO)C(=O)c2cc(NS(=O)(=O)c3cn(C)cn3)ccc2O[C@@H]1CN(C)C(=O)NC1CCCCC1,i,i,nt,i,i,nt
COc1cccc(NC(=O)N[C@H]2C=C[C@H](CC(=O)Nc3ccccc3)O[C@H]2CO)c1,nt,i,nt,nt,nt,nt
CCc1cnc(N2[C@@H](C#N)[C@@H](c3ccc(C#CCC4CCCC4)cc3)[C@@H]2CO)s1,nt,i,73,i,i,i
C[C@@H]1CCCCO[C@H](CN(C)Cc2ccc(Cl)c(Cl)c2)[C@H](C)CN([C@@H](C)CO)C(=O)c2cc(NS(=O)(=O)c3ccccc3)ccc2O1,i,i,i,i,nt,57[16.7 µM]
O=C(C[C@H]1CC[C@H]2[C@@H](COC[C@H](O)CN2Cc2ccccc2)O1)NCCc1ccccc1,i,i,i,i,i,nt
O=C(C[C@@H]1C[C@@H]2c3cc(NC(=O)C4CCC4)ccc3O[C@@H]2[C@@H](CO)O1)NCc1ccc(-c2ccccc2)cc1,i,i,70,i,i,i
CNC[C@H]1Oc2ncc(-c3cncnc3)cc2C(=O)N([C@H](C)CO)C[C@@H]1C,nt,i,nt,i,i,i
COc1ccc(S(=O)(=O)Nc2cccc(-c3ccc4nncn4n3)c2)cc1F,nt,42,i,56,nt,i
CC(=O)COc1cc(C)cc2oc(=O)cc(-c3ccccc3)c12,nt,i,i,i,nt,i
COc1ccc(C#Cc2ccc([C@@H]3[C@H](CO)N4CCCCN(C(=O)Nc5cccc(F)c5)C[C@@H]34)cc2)cc1,i,i,76.3,i,i,nt
Cc1cc(Cl)c(S(=O)(=O)NCc2ccncc2)cc1OCC(N)=O,i,nt,i,nt,129,i
CC1(C(=O)Nc2ccc3c(c2)OCO3)Cc2c(-c3ccc4c(c3)OCO4)ccnc2O1 (configuration not stated),i,i,nt,i,i,i
C[C@@H]1CCCCO[C@H](CN(C)S(=O)(=O)c2ccc(Cl)cc2)[C@H](C)CN([C@@H](C)CO)C(=O)c2cc(NS(C)(=O)=O)ccc2O1,i,i,i,i,163,i
Cc1ccc(-c2ccc3c(c2)O[C@@H](CN(C)Cc2ccncc2)[C@H](C)CN([C@@H](C)CO)S3(=O)=O)cc1,i,i,nt,i,i,i
C[C@H]1CN([C@@H](C)CO)C(=O)c2c(c3ccccc3n2C)-c2ccccc2CO[C@H]1CN(C)Cc1ccc(-c2ccccc2)cc1,nt,i,i,i,nt,nt
CCCCCCC(=O)Nc1ccc(C(=O)N/N=C/c2cccnc2)cc1,i,i,i,nt,nt,i
